GLP1R ag: agonists of human GLP-1 receptor; P43220; 0.007% of 380,000 active; AID 624172; Potency, µM (doses to about 45.6 µM), inactives show top-dose activation, usual class: activators; HEK293 GLP-1R CRE-luciferase, luminescence, 4-6 h; cells express a hypersensitive GLP-1R form; further: % of control where 0% means no effect
Target sequence (P43220 whole entry, looked up): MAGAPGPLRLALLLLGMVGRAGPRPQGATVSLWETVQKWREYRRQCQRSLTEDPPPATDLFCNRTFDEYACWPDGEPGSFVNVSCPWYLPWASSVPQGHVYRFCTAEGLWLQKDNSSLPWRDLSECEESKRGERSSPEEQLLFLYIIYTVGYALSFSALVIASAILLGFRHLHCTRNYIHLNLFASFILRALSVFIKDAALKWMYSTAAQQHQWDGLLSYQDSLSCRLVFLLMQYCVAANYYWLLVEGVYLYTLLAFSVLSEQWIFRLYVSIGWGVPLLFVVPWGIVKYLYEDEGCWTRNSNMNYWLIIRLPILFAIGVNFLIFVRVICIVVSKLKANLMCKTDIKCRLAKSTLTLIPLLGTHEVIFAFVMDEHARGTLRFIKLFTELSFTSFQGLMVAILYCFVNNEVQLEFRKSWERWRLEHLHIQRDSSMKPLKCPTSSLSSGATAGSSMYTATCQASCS
TGFb SMAD3 inh: blocks TGF-b signaling; AID 588855; HepG2 CAGA-GFP TGF-b/SMAD3 reporter, GFP fluorescence, 18 h; TGF-beta stimulated, 500 pg/mL final; 1.2% of 410,000 active; Potency, µM (doses to about 46.1 µM), for the others: top-dose activity, negative = inhibition, hits mostly inhibitors; further: on the % scale 0 is the no-effect control and ±100 the full control effect; nearly all actives have a fitted effect of over 65% in size
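First, reporter cells (HEPG2 CAGA-GFP) rested 2 h at 37 degrees C. Next, compounds were pinned in and TGF-beta added to 500 pg/mL final. After 18 h, GFP was imaged per cell and summed per well.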
S2 tox: reduces viability in counter-screen for ATXN expression inhibitors | AID 651635 | S2 cells (HEK-293 line with an ATXN2-luciferase reporter) viability, CellTiter-Fluor protease fluorescence, 24 h | 0.49% of 400,000 active | Potency, µM (doses to about 56.7 µM), most hits filed as cytotoxic; further: nearly all actives have a fitted effect of over 40% in size
HepG2 viability: HepG2 cytotoxicity, counter-screen for TGF-b inhibitors; 0.76% of 410,000 active; Potency, µM (doses to about 46.1 µM), without a hit: top-dose activity change, negative = cytotoxicity, usual class: cytotoxic; HepG2 CAGA-GFP viability, ATP luminescence, 18 h; AID 588856
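HepG2 CAGA-GFP cells (1000/well, DMEM with 1% FBS) received compound, then TGF-beta at 500 pg/mL final, and were incubated 18 hours at 37 degrees C. Viability was read by CellTiter-Glo luminescence. Media-only wells were set as complete cell-killing and DMSO as no toxicity.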
ATXN2 expr inh: ATXN2 expression inhibition. HEK-293 ATXN2-luciferase reporter, luminescence, 24 h. 0.72% of 360,000 active. Potency, µM (top dose mostly 57 µM), for inactives: at the top dose activity change, negative = inhibition, actives largely listed as inhibitors; further: on the % scale 0 is the no-effect control and ±100 the full control effect; nearly all actives have a fitted effect of over 55% in size
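ATXN2-luciferase reporter cells (luciferase flanked by upstream and downstream ATXN2 gene portions) were treated 24 h at 37 °C with compounds at up to 57 uM. SteadyGlo luminescence gave expression; GF-AFC fluorescence gave viability.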
GLP-1R inv ag: acts as inverse agonist at human GLP-1 receptor. 1.6% of 410,000 active. P43220. HEK293 GLP-1R CRE-luciferase, luminescence, 24 h; GLP-1R form is constitutively active. Potency, µM (top dose mostly 38.3 µM), inactives show top-dose activity change, negative = inhibition, actives largely listed as inhibitors; further: on the % scale 0 is the no-effect control and ±100 the full control effect; nearly all actives have a fitted effect of over 55% in size
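Inverse agonists were sought by their lowering of basal cAMP reporter luciferase output in HEK293 cells stably carrying constitutively active human GLP-1R, after 24 h compound treatment.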
The depositor's hits bear a star; i = inactive; ? = inconclusive; / = not tested or not shown; ! = repeats disagree; [ ] = another dose, or the depositor's remark. Shown are actives, neighbours in structure and some others; about 3.7% of the full set was active somewhere. The call rests on the fitted dose curve; in most records, active means well fitted curve in the direction sought with a large enough effect; inconclusive means small, poorly fitted or top-dose-only effect, or another doubt; inactive means no such curve, though single readings can be large; an effect the other way counts as inactive or inconclusive. Potency means the concentration at half of the fitted maximal effect.

SMILES	GLP1R ag	TGFb SMAD3 inh	S2 tox	HepG2 viability	ATXN2 expr inh	GLP-1R inv ag
Cc1ccc(OCCNC(=O)[C@H]2O[C@@H](n3ccc(N)nc3=O)[C@H](O)[C@@H]2O)cc1C	0%	6%	i	5%	8%	28%
COc1cccc(-c2nc(CS(=O)CC(=O)N3CCN(c4cccc(C(F)(F)F)c4)CC3)c(C)o2)c1 (stereo not drawn)	/	16µM*	/	-38%	/	?
Cc1cc(C)n(-c2nnc(Nc3ccc(C)c(Cl)c3)c3ccccc23)n1	-2%	10µM*	i	-21%	-5%	?
Cc1ccc2occ(/C=N/NC(=O)[C@@H](N)Cc3ccccc3)c(=O)c2c1	-2%	-22%	i	10µM*	7%	?
O=c1ccc(N=Nc2ccccc2)ccc1O	2%	-25%	13µM*	18µM*	?	?
Cc1onc(-c2c(F)cccc2Cl)c1C(=O)OCC(=O)Nc1cccc(S(=O)(=O)N(C)C)c1	-7%	?	?	7.1µM*	-31%	?
CCCCn1c(SCC(=O)N2c3ccccc3Sc3ccccc32)nc2c1c(=O)n(C)c(=O)n2C	3%	?	?	5%	?	11µM*
CC(C)(C)c1ccccc1OCCOCCNCc1ccccc1	9%	25µM*	?	-65%	-35%	?
CCc1nnc(NC(=O)CSc2nccn2Cc2ccc(F)cc2)s1	-4%	25%	i	-26%	15%	7%
O=C(c1ccc(=O)[nH]c1)N1CCN(S(=O)(=O)c2cc(C(F)(F)F)ccc2Cl)CC1	1%	-3%	i	-16%	-8%	-31%
COC(=O)c1ccc(NC(=O)c2cc(S(=O)(=O)N3CCc4ccccc43)cn2C)cc1	/	-27%	/	-21%	/	0%
N#Cc1c(NC(NC(=O)c2ccco2)C(=O)c2ccccc2)sc2c1CCCC2 (stereo not drawn)	4%	-18%	i	-26%	14%	-7%
CC(C)(C)n1ncc2c(=O)n(Cc3ccc(Cl)c(F)c3)cnc21	/	10%	/	5%	/	/
Cc1cccc2cc(CN(CCCO)C(=O)Nc3cccc(Cl)c3)c(=O)[nH]c12	6%	0%	i	1%	9%	11µM*
COc1ccc(OC2CCN(S(=O)(=O)c3ccc(OC)cc3)CC2)cc1	5%	?	i	-38%	0%	10µM*
COc1ccc(C(CNC(=O)c2ccc(-c3ccccc3Cl)o2)N2CCCC2)cc1 (stereo not drawn)	29%	?	/	11µM*	/	?
O=C(Nc1ccc(F)cc1)c1ccc(-n2cnc3cccnc32)cc1	-8%	15%	i	5%	6%	-15%
CCOc1ccc(S(=O)(=O)NCC(c2ccco2)S(=O)(=O)c2ccc(F)cc2)cc1 (stereo not drawn)	/	-5%	/	-9%	/	-24%
COc1ccc(CC(=O)Nc2sc3c(c2C(=O)Nc2ccccc2)CCCCC3)cc1	/	-26%	/	-26%	/	3%
CCN1CSC(=S)N(Cc2ccc(OC)cc2)C1	-2%	4µM*	?	7.9µM*	/	-11%
COc1ccc(CNc2nc3c(-c4ccc(C)cc4)nnn3c3ccccc23)cc1	0%	-6%	i	-4%	53%	9%
C#CC(c1ccccc1)(c1ccccc1)n1ccnc1	29%	-5%	i	-17%	/	?
COc1cc2nc(Nc3ccc(C)c(Cl)c3)nc(N)c2cc1OC	0%	?	?	-196%	?	3.2µM*
COc1ccc(CNc2nc3ccccc3n2CCN2CCCCC2)cc1	14%	-22%	i	-27%	?	10µM*
CSc1ccc(/C=C2\C=Cc3ccc([N+](=O)[O-])cc32)cc1	/	4%	/	0%	/	/
SMILES	GLP1R ag	TGFb SMAD3 inh	S2 tox	HepG2 viability	ATXN2 expr inh	GLP-1R inv ag
Cc1cccc(C(O)c2ncc(-c3ccc(Cl)cc3)[nH]2)c1C (stereo not drawn)	2%	?	22µM*	-39%	-32%	?
NC(CS)C(=O)O (stereo not drawn)	-7%	-4%	i	7%	6%	/
COc1ccccc1NS(=O)(=O)c1ccc(C)c(C(=O)NC2CCN(Cc3ccccc3)CC2)c1	-12%	-15%	i	-19%	-23%	11µM*
CC(=O)N[C@@H](C)C(=O)NCC1Cc2cc(C)cc(-c3cnccn3)c2O1 (stereo partly drawn)	/	/	i	/	/	/
COC(=O)[C@H](C)N(Cc1ccc(Cl)c(Cl)c1)S(=O)(=O)CCN1CCN(c2ccccc2)CC1	-2%	11µM*	i	-7%	-12%	-1%
CC(C)(C)[C@@H]1COC(=O)[C@H](Cc2ccc(F)cc2)CC/C=C\C[C@H](CC(=O)N(CCO)Cc2ccccc2)C(=O)N1	-4%	?	?	-3%	?	?
O=C1C(=O)c2cccnc2-c2ncccc21	-13%	1.4µM*	0.4µM*	2µM*	0.5µM*	?
N[C@H](C(=O)O)c1ccc(O)cc1	/	/	i	/	1%[25.6 µM]	/
O=C(C[n+]1ccccc1)c1cccc([N+](=O)[O-])c1	/	3%	/	10%	/	/
COc1ccc(-c2cc(C(=O)Oc3ccccc3)c3cc(C)ccc3n2)cc1	/	?	/	-35%	?	?
O=C(CC1SC(=Nc2ccc(OC(F)F)cc2)N(CCN2CCOCC2)C1=O)Nc1ccccc1 (stereo not drawn)	8%	-16%	i	-21%	/	10µM*
COc1ccc(S(=O)(=O)NCCSCc2cccc(C)c2)cc1Br	8%	-27%	i	-33%	-11%	11µM*
C=CCN=c1scc(-c2ccc(F)cc2)n1/N=C/c1ccccn1	?	?	i	-40%	6%	?
CC(C)CCn1c(=O)c2sccc2n2c(CCCC(=O)NCCc3ccccc3)nnc12	/	?	/	-7%	/	4%
O=C(O)/C=C/c1cn(Cc2ccccc2)nc1-c1ccccc1	-2%	0%	i	-1%	5%	0%
CCOC(=O)c1cc(CC)sc1NC(=O)c1ccc(N2C(=O)CCC2=O)cc1	8%	-1%	i	3.5µM*	-3%	8%
Brc1ccccc1OCCOc1cccc2cccnc12	6%	-26%	i	0%	30%	-1%
Cc1ccc(/C=C/C(=O)c2ccccc2)cc1	-9%	?	i	/	0%	4%
